Screening data deposited in PubChem BioAssay by National Center for Advancing Translational Sciences (NCATS).
A selection: hits, their analogues and other compounds. The true share with any hit is near 5.4%.
Six1-Eya2 inh: Six1/Eya2 interaction inhibition; activity change, % (test concentration not listed); Q15475+O00167; AID 651725; AlphaScreen GST-Six1/His-Eya2 binding, biochemical; hits give low values; 360,000 compounds, 0.56% hits; in the data active = activity change below about -65%; inconclusive = mostly about -30% to -63%; also: % is scaled to controls: 0 for no effect and ±100 for the full control effect
Target sequence (O00167 whole entry, looked up): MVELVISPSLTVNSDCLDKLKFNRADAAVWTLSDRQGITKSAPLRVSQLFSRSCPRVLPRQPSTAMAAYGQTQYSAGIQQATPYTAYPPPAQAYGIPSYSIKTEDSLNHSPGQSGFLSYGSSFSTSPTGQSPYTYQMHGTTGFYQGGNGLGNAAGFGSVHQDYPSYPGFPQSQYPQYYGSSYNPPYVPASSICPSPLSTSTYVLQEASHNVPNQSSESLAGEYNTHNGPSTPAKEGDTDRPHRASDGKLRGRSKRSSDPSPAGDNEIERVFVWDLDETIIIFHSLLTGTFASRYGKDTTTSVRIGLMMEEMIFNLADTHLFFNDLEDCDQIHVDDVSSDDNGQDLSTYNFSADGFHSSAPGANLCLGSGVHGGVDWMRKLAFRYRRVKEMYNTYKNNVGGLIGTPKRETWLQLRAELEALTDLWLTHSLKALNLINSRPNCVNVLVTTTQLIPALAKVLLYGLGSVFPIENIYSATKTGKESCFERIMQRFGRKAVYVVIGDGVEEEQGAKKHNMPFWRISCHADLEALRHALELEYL
Target sequence (Q15475 whole entry, looked up): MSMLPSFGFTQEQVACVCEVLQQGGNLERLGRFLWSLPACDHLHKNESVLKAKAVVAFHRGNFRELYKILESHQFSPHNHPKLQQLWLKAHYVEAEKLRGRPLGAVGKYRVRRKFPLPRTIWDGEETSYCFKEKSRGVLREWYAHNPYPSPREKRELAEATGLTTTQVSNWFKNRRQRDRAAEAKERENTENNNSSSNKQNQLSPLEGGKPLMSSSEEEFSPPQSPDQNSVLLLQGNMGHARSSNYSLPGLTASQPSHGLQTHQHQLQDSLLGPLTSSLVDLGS
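AlphaScreen with GST-Six1 and His-Eya2 (5X mix: 250 nM and 500 nM), glutathione donor and nickel acceptor beads; buffer 50 mM Tris pH 8.0, 300 mM NaCl, 1 mM TCEP; 1 h at 37 C in the dark.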
CtBP-E1A blk: CtBP/E1A binding inhibition; activity change, % (test concentration not listed); 340,000 compounds, 0.49% hits; AlphaScreen GST-E1A/His-CtBP binding, 1536-well; hits give low values; in the data active = activity change below about -65%; inconclusive = mostly about -30% to -63%; also: % is scaled to controls: 0 for no effect and ±100 for the full control effect
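In 5 uL wells, 23 nL compound meets equimolar GST-E1A and His-CtBP (5X stock 125 nM each) for 2 h, 37 °C. Beads (5X, 50 ug/mL) then 1 h, 37 °C, dark.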
p53 reactivation: mutant p53 re-activation in reporter cells; H1299 p53-A138V BP100-luciferase reporter, luminescence, 24 h; Potency, µM (doses to about 92.2 µM), for the others: at the highest dose activity change, positive = activation, hits mostly activators; 320,000 compounds, 0.063% hits; AID 504706; also: potency is read from the fitted curve at half-maximal effect; % of control where 0% means no effect; nearly all actives have a fitted effect of over 45% in size
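H1299 (p53-null), stable ts p53-A138V + BP100-Luc; 1000 cells/well, Opti-MEM/10% FBS; cpd 4 pt, 1:5; 24 h, 37 deg C, 5% CO2; detection reagent 10 min RT; luminescence.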
Gal4-VP16 FLuc: Gal4-VP16 reporter inhibition counter-screen; Drosophila S2 Gal4-VP16 UAS-luciferase, luminescence, 20 h; Potency, µM (highest dose often 53.6 µM), inactives show top-dose activity, negative = inhibition, usual class: inhibitors; 310,000 compounds, 3.5% hits; AID 2546;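 also: Gal4-VP16 expression switched on by copper sulfate through the metallothionein promoter; potency is read from the fitted curve at half-maximal effect; % is scaled to controls: 0 for no effect and ±100 for the full control effect; nearly all actives have a fitted effect of over 50% in size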
RORg inh: ROR gamma (mouse) transcription inhibition; AID 2551; Drosophila S2 Gal4-RORgamma UAS-luciferase reporter, 20 h; P51450; 310,000 compounds, 5.4% hits; Potency, µM (titrated, usually from 53.6 µM), for the others: top-dose activity change, negative = inhibition, most hits filed as inhibitors; also: potency is read from the fitted curve at half-maximal effect; % is scaled to controls: 0 for no effect and ±100 for the full control effect; nearly all actives have a fitted effect of over 60% in size
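Luminescence from a UAS-regulated Photinus luciferase reporter in stably transfected Drosophila Schneider cells is measured; decreased signal marks ROR gamma inhibition. Fusion expression is induced by 700 uM copper sulfate for 20 hr.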
Numbers without * were called inactive; ? = inconclusive; / = not tested or not shown; [ ] = remark or other dose. Unless noted, calls follow the shape of the dose curve; as a rule, active = well fitted curve in the direction sought with a large enough effect; inconclusive = small, poorly fitted or top-dose-only effect, or another doubt; inactive = no such curve, though single readings can be large; an effect the other way counts as inactive or inconclusive.

SMILES	Six1-Eya2 inh	CtBP-E1A blk	p53 reactivation	Gal4-VP16 FLuc	RORg inh
COc1cc(CN2CCNC(=O)C2CC(=O)N(C)CCC2CCOCC2)cc(OC)c1 (stereo not drawn)	1	-17	-4%	8%	-40%
CN(C)c1nc(-c2ccccn2)nnc1-c1ccccc1	-92*	-96*	?	1%	-28%
COc1ccccc1-c1ccc(=O)n(CC(=O)NC2CCc3ccccc32)n1 (stereo not drawn)	0	-1	-8%	?	3.5µM*
COc1cccc(/C=N/n2c(C)nc3ccccc3c2=O)c1O	-20	?	16%	16µM*	3.2µM*
O=C(N/N=C/c1ccc(Br)cc1)c1ccc(Br)o1	-4	1	?	16%	-4%
CCc1cc2c(nc1CC)CCN(CC/C(C)=N/OC[C@@H](O)COCc1ccco1)C2	/	/	/	-9%[10 µM]	-10%[10 µM]
COc1ccc(CC(=O)NC(=S)Nc2cccc(C)c2)cc1	-5	5	/	/	/
C=C(C)COc1ccc(-c2[nH]ncc2Oc2cccc(OC)c2)c(O)c1	-1	-4	-17%	?	6.3µM*
O=C1NCCCC1C(=O)N/N=C/c1ccccc1O (stereo not drawn)	?	-71*	1%	-2%	-29%
Cc1ccc(OCC(=O)N/N=C\c2c(C)[nH]n(-c3ccccc3)c2=O)c([N+](=O)[O-])c1	-91*	-81*	19%	0.56µM*	0.5µM*
Cc1ccc(NC2=Nc3ccccc3CC2)cc1	-7	1	12%	?	11µM*
Cc1ccc(-n2c(-c3cn(C)nc3C)n[nH]c2=S)cc1	/	/	-3%	-7%	10µM*
COc1cc(=O)[nH]c(SC(C)C(=O)Nc2ccc3ccccc3c2)n1 (stereo not drawn)	-1	-1	-3%	3%	1%
Cc1ccc(CN2CCC(C(=O)c3ccc(F)cc3)CC2)cc1	-5	-3	/	/	/
CC(C)(C)c1ccc(C(=O)Nc2ccc(C(=O)N3CCOCC3)cc2)cc1	0	5	-15%	-7%	2%
CCCCCCCCCCCCCCC[C@@H](O)[C@H](CO)NC(C)=O	/	/	/	-1%	-11%
N#CC(C#N)=C1C=CC=CN1/C(=C\c1ccco1)C(=O)c1ccc(Br)cc1	-8	-14	-31%	1.3µM*	3.5µM*
COc1ccccc1OCCn1c(=S)[nH]c2ccccc21	-11	-1	-19%	10µM*	10µM*
Cc1onc(-c2ccccc2Cl)c1C(=O)NC(=S)NCC(=O)c1ccccc1	-1	/	3%	8%	?
CCn1c(CSCc2ccc(C)cc2)n[nH]c1=S	4	/	10%	3.5µM*	5.6µM*
O=C(/C=C/c1ccc(F)cc1)NC(=S)NC1CCCCC1	3	/	4%	-5%	?
Cc1oc2cc3oc(=O)c(CCC(=O)NCc4ccccn4)c(C)c3cc2c1C	1	8	/	?	6.3µM*
COc1ccc(CC2(C)OC(c3ccccc3)=NN2C(C)=O)cc1 (stereo not drawn)	7	-2	2%	-1%	9%
COc1ccccc1CNc1nc(-c2cccnc2)nc2ccccc12	/	/	/	2%	26%
COc1ccccc1-c1cc(C(=O)N/N=C/c2sccc2C)c2ccccc2n1	-11	-7	-17%	8.9µM*	7.1µM*
SMILES	Six1-Eya2 inh	CtBP-E1A blk	p53 reactivation	Gal4-VP16 FLuc	RORg inh
O=C(NC(=S)N1CCCC1)c1ccccc1	-1	17	-2%	7.1µM*	4µM*
O=C(NNC(=S)Nc1ccc(F)cc1)c1ccccc1OC(F)F	-1	-5	19%	1%	2.8µM*
CC(C)Oc1cccc(-c2cc(C(=O)NC(=S)N(C)c3ccccc3C(=O)O)c3ccccc3n2)c1	-7	15	17%	?	11µM*
CCCC/C=C/C(NC(=O)c1ccc(C(F)(F)F)cc1)c1ccccc1 (stereo not drawn)	/	/	/	-18%	-27%
Oc1c(CN2CCN(c3ccccn3)CC2)cc(Cl)c2cccnc12	-90*	-97*	13%	?	0.45µM*
Cc1cccc(/C(N)=N/OC(=O)c2cccnc2)c1	6	8	10%	?	8.9µM*
OCCNC(=S)NCc1ccccc1	6	/	1%	4%	11%
O=C(NC(=S)Nc1ccc(Br)cn1)c1cncc(Br)c1	1	-3	-3%	-4%	0.5µM*
COc1ccc(CN(C)C(=O)[C@H](Cc2ccccc2)NC(=O)c2ccco2)c(OC)c1	-3	-6	-14%	/	/
COCCCN(C(=S)NC(=O)c1ccc(Br)cc1)c1c(N)n(Cc2ccccc2)c(=O)[nH]c1=O	2	-1	1%	3%	10µM*
Oc1ccc(CN2CCCCC2)c2cccnc12	-91*	-90*	0%	7.9µM*	7.1µM*
CC(=O)N1CCN(C(=O)c2ccc(NS(=O)(=O)c3ccc4[nH]c(=O)[nH]c4c3)cc2)CC1	6	-4	-1%	/	/
Fc1ccc(NC(=S)N/N=C/c2ccc(F)c(F)c2)cc1	-3	5	0%	3.2µM*	0.71µM*
CCNC(=S)N/N=C/c1cccc(/C=N/NC(=S)NCC)c1	7	18	-3%	-22%	?
O=c1c2c(-c3ccccc3)csc2nc2c3ccccc3c(NCCN3CCOCC3)nn12	-82*	-88*	-9%	3.2µM*	1.6µM*
Cc1ccc(C(=O)NCCC(=O)N2CCOCC2)cc1	2	-1	23%	-17%	-32%
C[C@@H]1CCC2C(C)(C)C3CC21CC[C@@]3(C)O (stereo partly drawn)	/	/	/	-9%	12%
COc1ccc(NC(=S)NCCc2c[nH]c3ccccc23)cc1	-3	-7	10%	13µM*	14µM*
COc1ccc(NC(=O)c2cccs2)c([N+](=O)[O-])c1	-7	-15	7%	-4%	11%
Cc1ccc(Cl)cc1N1CCN(C(=O)CCS(=O)(=O)c2ccc3c(c2)NC(=O)CO3)CC1	-3	-4	-12%	?	34%
O=C(C1CCCCC1)N1C[C@H](n2cc(C3CC3)nn2)[C@@H](O)C[C@@H]1c1ccccc1	4	-3	/	/	/
COc1ccc(C(=O)NC(=S)N2CCOCC2)cc1[N+](=O)[O-]	5	6	22%	2.8µM*	2.2µM*
O=C(/C=C/c1ccc(F)cc1)N1CCc2ccccc2C1	0	3	?	/	/
Cc1ccn2cc(-c3cccc(NC(=O)CCC(=O)O)c3)nc2c1	-2	-9	/	10µM*	7.1µM*
O=c1c(-c2ccc(Cl)cc2)nc2cnc(N3CCNCC3)nc2n1Cc1cccs1	/	/	/	?	-11%
O=[N+]([O-])c1cnc(Sc2ccncn2)s1	-13	/	-15%	3.2µM*	3.2µM*
